Unmarked numbers belong to inactive results. Inconclusive results are not listed. The source made the active and inactive calls. The call rests on the fitted dose curve; in most records, active means well fitted curve in the direction sought with a large enough effect; inconclusive means small, poorly fitted or top-dose-only effect, or another doubt; inactive means no such curve, though single readings can be large; an effect the other way counts as inactive or inconclusive.

A short description of assay [1]: Validation qHTS assay for inhibitors of Activation Induced Cytidine Deaminase (AID): UDG Counterscreen signal (AID 1347427). Further: 0% is about no effect. In short, it runs like this:
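Fluorescence at 560 nm excitation, 665 nm emission reports UDG signal after 250 mM NaOH (2x) addition and 30 min. Enzymes (AID 1 uM, UDG 2 U/mL, at 4/3x) preincubated 10 min with compound, then 4 h with 4x 250 nM DJC20/DJC23 substrate at room temperature.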

The target in assay [2] is Single-stranded DNA cytosine deaminase (Homo sapiens) (UniProt Q9GZX7). The experiment in a line: Validation qHTS assay for inhibitors of Activation Induced Cytidine Deaminase (AID): AID signal (AID 1347429). Further: potency means the concentration at half of the fitted maximal effect. In short, it runs like this: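 Steps: dispense AID with UDG; pin-transfer compound up to 114 uM final; add DJC20/DJC23 substrate and hold 4 hr at room temperature; add NaOH, hold 30 min; read FRET signal (540/590 nm).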

Assay [3] is described as follows: Primary qHTS for inhibitors of La Crosse Virus (LACV) - induced cell death in SH-SY5Y cells (AID 1508616). Further: potency means the concentration at half of the fitted maximal effect. Put shortly:
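SH-SY5Y, 6000 cells/well; cpd via pin tool in DMSO; LACV 0.01 MOI; 6 d 37C 5% CO2; ATPLite, 5 min RT; luminescence normalized to ±virus DMSO controls.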

Assay [4] is described as follows: Primary qHTS for small molecule stabilizers of the endoplasmic reticulum resident proteome: Secreted ER Calcium Modulated Protein (SERCaMP) assay (AID 1508630). Further: potency means the concentration at half of the fitted maximal effect. In short, it runs like this: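 The SH-SY5Y reporter protocol was run at 3 concentrations up to 38.3 uM (primary) or 11 concentrations (follow-up): 16 h compound, 100 nM thapsigargin for 4 h, then extracellular luciferase luminescence.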

Assay [5] concerns the target Calcium and integrin-binding protein 1 (Homo sapiens) (UniProt Q99828). Briefly: Validation qHTS for Identification of Calcium Integrin Binding protein 1 (CIB1) Competitor (AID 1508618). Further: on the % scale 0 is the no-effect control and ±100 the full control effect. In short, it runs like this: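 CIB1-GST (1 uM final) incubated 15 min at room temperature with compounds (up to 114 uM), then FITC-labelled alphaIIb peptide (100 nM) added. FP read (Ex 480/Em 540) after 15 min, pH 7.4 buffer containing 5 mM CaCl2.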

A short description of assay [6]: Confirmatory qHTS for small molecule stabilizers of the endoplasmic reticulum resident proteome: Secreted ER Calcium Modulated Protein (SERCaMP) assay (AID 1508628). Further: nearly all actives have a fitted effect of over 40% in size. Further: potency means the concentration at half of the fitted maximal effect. Put shortly: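 Reporter secretion upon ER calcium depletion (100 nM thapsigargin, 4 h, 37C) is measured as medium luminescence with coelenterazine, after 16 h compound pretreatment of SH-SY5Y-GLuc-SERCaMP cells; primary at three concentrations up to 38.3 uM, follow-up at 11 (up to 76.6 uM).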

Assay [7] is described as follows: Counterscreen qHTS for small molecule stabilizers of the endoplasmic reticulum resident proteome: GLuc-NoTag assay (AID 1508627).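 Further: series mostly up to about 76 µM; 0% = thapsigargin alone and -100% = DMSO vehicle control.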 Put shortly: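 Secreted GLuc lacking the SERCaMP modification is measured in SH-SY5Y cells exposed to compound for 19 h and then to thapsigargin (100 nM, 4 h) to deplete ER calcium; hits retested at 11 concentrations, up to 76.6 uM.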

Assay [8] can be described thus: Cell Viability qHTS for small molecule stabilizers of the endoplasmic reticulum resident proteome (AID 1508629).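 Further: human SH-SY5Y neuroblastoma cells carrying the GLuc-SERCaMP reporter; compound exposure about 46 h in total before the viability read; on the % scale 0 is the no-effect control and ±100 the full control effect.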 The settings on record: cell viability counter-screen, 100 nM thapsigargin for final 4 h.
The target in assay [9] is Calcium and integrin-binding protein 1 (Homo sapiens) (UniProt Q99828). The experiment in a line: Primary qHTS for Identification of Calcium Integrin Binding Protein 1 (CIB1) Competitor (AID 1508620).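 Further: GST tagged CIB1 binding a fluorescein labelled alphaIIb integrin peptide tracer; top concentration of the series differs between compounds; on the % scale 0 is the no-effect control and ±100 the full control effect.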 In short, it runs like this: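 Fluorescence polarization competition: CIB1-GST (1 uM final) preincubated with compound 15 min at room temperature, then FITC-labeled alphaIIb peptide (100 nM final) added for another 15 min. Polarization read at Ex 480/Em 540.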
Sequence of Calcium and integrin-binding protein 1 (Homo sapiens) (Q99828 whole entry, looked up): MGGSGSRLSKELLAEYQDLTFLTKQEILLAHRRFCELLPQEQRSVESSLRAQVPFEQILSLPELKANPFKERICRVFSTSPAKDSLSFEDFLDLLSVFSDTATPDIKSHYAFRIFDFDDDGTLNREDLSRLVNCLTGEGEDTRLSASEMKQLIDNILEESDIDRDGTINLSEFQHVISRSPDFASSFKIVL

Sequence of Single-stranded DNA cytosine deaminase (Homo sapiens) (Q9GZX7 whole entry, looked up): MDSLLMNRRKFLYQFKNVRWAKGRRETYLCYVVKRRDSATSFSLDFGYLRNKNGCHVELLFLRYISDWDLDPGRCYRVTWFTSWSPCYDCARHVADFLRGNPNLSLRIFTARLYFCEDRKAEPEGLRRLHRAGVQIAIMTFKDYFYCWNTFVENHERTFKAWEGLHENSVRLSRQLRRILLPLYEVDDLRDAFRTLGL

Consider `c1ccc(-c2ccccn2)nc1`, for which the Potency entry in assay [1], in assay [2], in [3] and in [4] was “inactive” throughout.
As for `CCCCC/C=C\CC(O)/C=C/c1cccc(CC(O)CCCCO)n1` (centres undefined), the Potency entry in assay [1], in assay [2], in assay [3] and in assay [4] was “inactive” in each case.
With `O=C(O)CCCC[C@@H]1CCSS1`, the Potency result in [1], in [2], in assay [3] and in assay [4] was “inactive” each time.
Regarding `NCCNC(=O)c1ncsc1-c1cccc(F)c1`, the Potency result in assay [1], in [2], in assay [3] and in assay [4] was “inactive” each time.
Regarding `C[N+]1(C)CCC(OC(=O)C(c2ccccc2)c2ccccc2)CC1`, the Potency entry in assay [1], in [2], in assay [3] and in [4] was “inactive” throughout. In addition, the outcome in [5] was inactive.
On to `OCC1O[C@H]([S-])[C@H](O)[C@@H](O)[C@@H]1O.[Au+]` (some centres undefined), for which the Potency entry in [1], in assay [3] and in assay [4] was “inactive” throughout. Further, the Potency in assay [2] is 12.6 µM (active).
`Cc1ccc(C(=O)O[C@H](C(=O)O)[C@@H](OC(=O)c2ccc(C)cc2)C(=O)O)cc1` (tested in a mixture with another compound): the Potency entry in assay [1], in assay [2], in assay [3] and in assay [6] was “inactive” throughout.
As for `CCCCCC(O)c1cccc(OCc2ccc3ccccc3n2)c1` (centres undefined), the Potency entry in [1], in assay [2], in [3] and in [4] was “inactive” in each case.
As for `COc1cc(SC)ccc1C(=O)N1CCC(Cc2ccccc2)CC1`, the Potency result in assay [1], in assay [2], in assay [3] and in assay [4] was “inactive” each time.
For the molecule `Oc1cc(O)cc(/C=C/c2ccc(O)c(O)c2)c1`, the Potency entry in assay [1], in [2] and in assay [6] was “inactive” in each case. In addition, the Potency in assay [3] was 3.16 µM (active).
Take `C#CCN1C(C)=C(C(=O)OC)C(c2cccc([N+](=O)[O-])c2)C(C(=O)OCC)=C1C` (centres undefined): the Potency result in assay [1], in assay [2], in [3] and in [4] was “inactive” each time.
As to `Cc1ccccc1CNc1ncnc2c1ncn2C1OC(CO)C(O)C1O` (centres undefined), the Potency result in assay [1], in [2], in assay [3] and in [4] was “inactive” throughout.
`O=C(Nc1cccc(C(=O)Nc2ccc(S(=O)(=O)O)c3cc(S(=O)(=O)O)cc(S(=O)(=O)O)c23)c1)Nc1cccc(C(=O)Nc2ccc(S(=O)(=O)O)c3cc(S(=O)(=O)O)cc(S(=O)(=O)O)c23)c1`: the Potency result in assay [1], in assay [2], in [3] and in assay [4] was “inactive” throughout.
For the molecule `O=C(O)[C@@H]1C[C@@H](C(=O)O)N1`, the Potency result in assay [1], in [2], in assay [3] and in assay [4] was “inactive” in each case.
As to `O=C(O)/C=C/C(O)c1ccc(Cl)cc1` (centres undefined), the Potency result in assay [1], in [2], in [3] and in [4] was “inactive” throughout.
In the case of `CCc1c(C(=O)NCCc2ccc(N3CCCCC3)cc2)[nH]c2ccc(Cl)cc12`, the Potency result in assay [1], in assay [2], in assay [3] and in assay [4] was “inactive” in each case.
In the case of `Cc1ccc(O)c(N=Nc2ccccc2)n1`, the Potency result in assay [1], in [2], in [3], in assay [7] and in [4] was “inactive” each time.
With `O=C(c1cc(O)c(O)c([N+](=O)[O-])c1)c1ccccc1F`, the Potency result in [1], in [2], in assay [3] and in assay [4] was “inactive” throughout.
As for `N#C/C(=C\c1c[nH]c2ccccc12)C(=O)c1ccc(O)c(O)c1`, the Potency entry in assay [1], in assay [2], in [3] and in assay [7] was “inactive” throughout. The Potency in assay [6] was 12.6 µM (active).
Take `Brc1c(Br)c(Br)c2n[nH]nc2c1Br`: the Potency result in [1], in assay [2], in assay [3] and in assay [4] was “inactive” in each case.
For `O=c1[nH]c2cc(C(F)(F)F)ccc2n1-c1cc(C(F)(F)F)ccc1O`, the Potency result in [1], in [2], in assay [3] and in [4] was “inactive” throughout.
For `Oc1ccccc1O`, the Potency entry in [1] and in assay [2] was “inactive” each time. Moreover, the Potency was 2 µM (active) in [3], 7.08 µM (active) in assay [6] and 25.1 µM (active) in assay [4]. Further, the max response in assay [8] is -15.9%.
As for `CCCCCCCCCCCCCCCCCCNC(=O)OCC(COP(=O)([O-])OCC[n+]1ccsc1)OC` (centres undefined), the Potency entry in assay [1], in [2], in assay [3] and in assay [4] was “inactive” each time.
With `COc1cc(OC)c(/C=C2/C(=O)Nc3ccccc32)c(OC)c1`, the Potency entry in assay [1], in assay [2] and in assay [4] was “inactive” throughout. For the same molecule, in assay [3], the Potency is 0.891 µM (active). The outcome in assay [5] was inactive.
For the molecule `C[N+](C)(C)CC(=O)[O-]`, the Potency entry in [1], in assay [2], in [3] and in [4] was “inactive” each time.
In the case of `CO/S(=N\S(=O)(=O)c1ccc(Cl)cc1)c1ccc([N+](=O)[O-])cc1` (centres undefined), the Potency result in assay [1], in assay [2], in assay [3] and in [4] was “inactive” each time.
In the case of `CN1CCC[C@H]1c1cccnc1`, the Potency result in assay [1], in assay [2], in assay [3] and in assay [4] was “inactive” each time.
Turning to `N[C@@H](CC(=O)O)C(=O)O`, the Potency entry in assay [1], in [2], in assay [3] and in [4] was “inactive” in each case.
Consider `O=C(O)[C@@H]1C[C@H](C(=O)O)N1`, for which the Potency result in assay [1], in [2], in assay [3] and in assay [4] was “inactive” in each case.
As for `CN(C)CCC(c1ccc(Cl)cc1)c1ccccn1` (centres undefined), the Potency entry in [1], in assay [2], in [3] and in [4] was “inactive” each time.
For `O=C(O)CC1CC(c2ccccc2)=NO1` (centres undefined), the Potency entry in [1], in assay [2], in assay [3] and in assay [9] was “inactive” throughout.
For the molecule `O=c1[nH]c2cc(Cl)c(Cl)cc2[nH]c1=O`, the Potency entry in [1], in assay [2], in assay [3] and in assay [4] was “inactive” each time.
As for `COc1ccc(/C=C/C(=O)Nc2ccccc2C(=O)O)cc1OC`, the Potency result in assay [1], in assay [2], in assay [3] and in [9] was “inactive” each time. Moreover, the Potency in assay [6] is 39.8 µM (active).
